The supplement of paper PMC6089552
About 300 (9.4%) of roughly 3,200 compounds showed activity. Shown is part of a subset that was picked to be rich in actives.

Test system: A673/TR/shEF
Test: cell viability (LOESS-normalised, relative to median of negative controls) (log2 ratio); higher = more viable cells (less compound effect), active = hit call of the paper (over 3 MAD below the median)
Conditions: treatment time: 72 h
In short: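 A673/TR/shEF Ewing sarcoma cells (1,500 per well, 384-well plates) were grown with or without doxycycline to induce EWS-FLI1 shRNA knockdown, starting 24 h before compounds. Library compounds at two or more concentrations, with DMSO controls, were added for three days. Cell viability was read by CellTiter-Glo luminescence on an Envision reader, then LOESS-corrected per plate, divided by the median of negative controls and log2-transformed. Hits were wells at least three median absolute deviations from the median of all screened wells.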

[1] = 0.25 µM, library screen: screen1, EWS-FLI1 expression: high (no doxycycline)
[2] = 0.25 µM, library screen: screen1, EWS-FLI1 expression: low (doxycycline-induced shRNA knockdown)
[3] = 2.5 µM, library screen: screen1, EWS-FLI1 expression: high (no doxycycline)
[4] = 2.5 µM, library screen: screen1, EWS-FLI1 expression: low (doxycycline-induced shRNA knockdown)
[5] = 0.25 µM, library screen: screen2, EWS-FLI1 expression: high (no doxycycline)
[6] = 0.25 µM, library screen: screen2, EWS-FLI1 expression: low (doxycycline-induced shRNA knockdown)
[7] = 2.5 µM, library screen: screen2, EWS-FLI1 expression: high (no doxycycline)
[8] = 2.5 µM, library screen: screen2, EWS-FLI1 expression: low (doxycycline-induced shRNA knockdown)
[9] = 0.103 µM, library screen: screen3, EWS-FLI1 expression: high (no doxycycline)
[10] = 0.103 µM, library screen: screen3, EWS-FLI1 expression: low (doxycycline-induced shRNA knockdown)
[11] = 0.308 µM, library screen: screen3, EWS-FLI1 expression: high (no doxycycline)
[12] = 0.308 µM, library screen: screen3, EWS-FLI1 expression: low (doxycycline-induced shRNA knockdown)
[13] = 0.926 µM, library screen: screen3, EWS-FLI1 expression: high (no doxycycline)
[14] = 0.926 µM, library screen: screen3, EWS-FLI1 expression: low (doxycycline-induced shRNA knockdown)
[15] = 2.8 µM, library screen: screen3, EWS-FLI1 expression: high (no doxycycline)
[16] = 2.8 µM, library screen: screen3, EWS-FLI1 expression: low (doxycycline-induced shRNA knockdown)
[17] = 8.3 µM, library screen: screen3, EWS-FLI1 expression: high (no doxycycline)
[18] = 8.3 µM, library screen: screen3, EWS-FLI1 expression: low (doxycycline-induced shRNA knockdown)
[19] = 25 µM, library screen: screen3, EWS-FLI1 expression: high (no doxycycline)
[20] = 25 µM, library screen: screen3, EWS-FLI1 expression: low (doxycycline-induced shRNA knockdown)

Measured: cell viability (log2)

CCOC(=O)c1c(C)cc(O)cc1O
inactive: [1] 0.0788 | [2] 0.0693 | [3] 0.0357 | [4] 0.0819

CC1=C(C(=O)OC2CCCC2)C(c2coc3ccccc3c2=O)C2=C(CC(C)(C)CC2=O)N1 (stereo not drawn)
inactive: [1] 0.0783 | [2] 0.0738 | [3] 0.145 | [4] 0.0146

C#CCN(C)Cc1ccccc1
inactive: [1] 0.0858 | [2] 0.0954 | [5] 0.078 | [6] -0.0346 | [3] 0.175 | [4] 0.102
active: [7] -1.76 | [8] -2.08

CN(C)CCN(Cc1ccccc1)c1ccccn1
inactive: [1] 0.0764 | [2] 0.111 | [3] 0.247 | [4] 0.229

C#CCN(C)CCCOc1ccc(Cl)cc1Cl
inactive: [5] 0.27 | [6] 0.097 | [7] 0.132 | [8] 0.147

COc1ccc(CN2CCN(Cc3ccc(OC)c(OC)c3OC)CC2)cc1Br
inactive: [1] 0.104 | [2] 0.0582 | [3] 0.0165 | [4] 0.0422

Cc1ccc(OCC(=O)N2CCC(C)CC2)c(C)c1
inactive: [1] 0.0605 | [2] 0.118 | [3] 0.14 | [4] 0.114

COc1ccc2c(c1)CCC1=CC(=O)CC[C@@]12C
inactive: [1] 0.0515 | [2] 0.00881 | [3] 0.19 | [4] 0.155

CC1C2C(CC3C4CC[C@@H]5CC(=O)CC[C@]5(C)C4CC[C@@]32C)OC12CC[C@@H](C)CO2 (stereo partly drawn)
inactive: [1] 0.0621 | [2] 0.0593 | [3] 0.124 | [4] 0.0882

COCCN1C(=O)/C(=C\c2ccc(-c3ccc(Br)cc3)o2)SC1=S
inactive: [1] 0.0753 | [2] 0.00476 | [3] 0.101 | [4] 0.0615

CCCCCN(CCCCC)C(=O)C(CCC(=O)O)NC(=O)c1ccc(Cl)c(Cl)c1 (stereo not drawn)
inactive: [5] 0.131 | [6] 0.0648 | [7] 0.114 | [8] 0.0564

O=C(O)CCC(NC(=O)c1ccccc1C(=O)O)C(=O)O (stereo not drawn)
inactive: [5] 0.0764 | [6] 0.0149 | [7] 0.157 | [8] 0.0718

Nc1nc(N)c2nc(CNc3ccc(C(=O)N[C@@H](CCC(=O)O)C(=O)O)cc3)cnc2n1
active: [1] -1.62 | [2] -0.186
inactive: [5] 0.137 | [6] 0.126 | [3] 0.122 | [4] 0.141 | [7] 0.123 | [8] 0.134

Nc1nc(=O)c2nc(CNc3ccc(C(=O)N[C@@H](CCC(=O)O)C(=O)O)cc3)cnc2[nH]1
inactive: [1] 0.0181 | [2] 0.031 | [3] 0.0902 | [4] 0.0775

CN(Cc1cnc2nc(N)nc(N)c2n1)c1ccc(C(=O)N[C@@H](CCC(=O)O)C(=O)O)cc1
inactive: 0.025 µM, library screen: screen2, EWS-FLI1 expression: high (no doxycycline) 0.0134 | 0.025 µM, library screen: screen2, EWS-FLI1 expression: low (doxycycline-induced shRNA knockdown) 0.0597 | [9] -0.0597 | [10] 0.0506 | [6] 0.0894 | [12] 0.0568 | [14] 0.0108 | [8] 0.0271 | [16] 0.0377 | [18] 0.0521 | 25 µM, library screen: screen2, EWS-FLI1 expression: low (doxycycline-induced shRNA knockdown) 0.0873 | [20] 0.0291
active: [5] -0.406 | [11] -0.512 | [13] -0.53 | [7] -0.754 | [15] -0.711 | [17] -0.751 | 25 µM, library screen: screen2, EWS-FLI1 expression: high (no doxycycline) -0.743 | [19] -0.797

CN(Cc1cnc2nc(N)nc(N)c2n1)c1ccc(C(=O)N[C@H](CCC(=O)O)C(=O)O)cc1
inactive: [5] 0.209 | [6] 0.115 | [7] 0.0762 | [8] 0.165

CC(=O)O[C@H]1CC2(C)[C@@H](C[C@@H](O)[C@H]3[C@@]4(C)CC[C@@H](O)[C@@H](C)[C@@H]4CC[C@@]32C)/C1=C(/CCC=C(C)C)C(=O)O (stereo partly drawn)
inactive: [5] 0.0714 | [6] 0.0604 | [7] 0.159 | [8] 0.0152

CC1CCC2(CO)CCC3(C)C(=CCC4C5(C)CCC(O)C(C)(C)C5CCC43C)C2C1C (stereo not drawn)
inactive: [1] 0.00774 | [2] -0.0265 | [3] 0.0749 | [4] 0.092

Cn1cnc2c(F)c(Nc3ccc(Br)cc3Cl)c(C(=O)NOCCO)cc21
inactive: [9] -0.0515 | [10] 0.111 | [11] -0.109 | [12] 0.0965 | [14] 0.113 | [16] 0.014 | [18] 0.0549 | [20] -0.089
active: [13] -0.189 | [15] -0.222 | [17] -0.293 | [19] -0.303

Cc1ccccc1CN1CCN(Cc2ccco2)CC1
inactive: [1] 0.12 | [2] 0.0129 | [3] 0.0799 | [4] -0.0931

Cc1ccc(CN2CCN(Cc3c[nH]c4ccccc34)CC2)cc1
inactive: [1] 0.0521 | [2] 0.0225 | [3] 0.104 | [4] 0.0231

CC(=O)c1cc2c(cc1O)OC(C)(C)C=C2
inactive: [1] 0.16 | [2] -0.0151 | [3] 0.126 | [4] 0.0912

CC(C(=O)O)N1C(=O)C(=Cc2ccccn2)SC1=S (stereo not drawn)
active: [1] -2.05 | [2] -1.9
inactive: [3] 0.144 | [4] 0.106

CC(C)N1C(=O)C(=Cc2ccccc2F)SC1=S
inactive: [1] 0.0965 | [2] 0.0324 | [3] 0.0812 | [4] -0.039
